Peg3 prom inh-1: inhibitors of Peg3 promoter; HeLa PEG-Prom luciferase reporter, luminescence, overnight; inhibition, % at 20 µM; hit rate 1.7% among 360,000;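 active = inhibition of at least 50% at 20 µM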
Shn3 inh set2: inhibitors of Schnurri-3 3'UTR reporter in osteoblasts; Clone20 osteoblast Shn3 3'UTR firefly luciferase, 24 h; inhibition, % at 12.5 µM; hit rate 0.52% among 360,000;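 active = mean inhibition of at least 75% with every replicate also reaching 75%; inconclusive = mean inhibition at least 75% but some replicate below; inactive = mean inhibition below 75%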
PAX8 reporter: lowers PAX8-driven luciferase in RMG-I cells. RMG-I TPO-luciferase reporter, SteadyGlo, 24 h. inhibition, % at 12.6 µM. hit rate 1.2% among 360,000;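 active = mean replicate inhibition at least 60% with every replicate also reaching 60%; inconclusive = only one of the two criteria is met; inactive = mean below 60% and not all replicates reaching 60%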;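 also: luciferase light reporting Pax8 driven TPO promoter activity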
HIF-2a block: HIF-2a inhibition | 786-0 RCC cells HIF-2a reporter, luciferase luminescence, overnight | inhibition, % at 18.8 µM | hit rate 0.72% among 360,000;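 active = inhibition of the luminescence signal of 40% or more relative to plate controls, in a single-dose primary screen at 18.75 µM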
TRPM1 prom inh: reduces MITF-dependent TRPM1 promoter luciferase signal | SK-MEL-5 TRPM1 promoter luciferase, 24 h | inhibition, % at 12.5 µM | hit rate 0.83% among 330,000 | AID 488899;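 active = mean inhibition across replicates of 60% or more, whatever share of single replicates reaches that level; inconclusive = some that reach 60%, reason not given; inactive = mean inhibition across replicates below 60%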
EBV LMP1 NFkB: inhibitors of Epstein-Barr LMP1-induced NF-kappaB reporter | LMP1-induced NF-kappaB luciferase reporter cells, luminescence | inhibition, % at 12.5 µM | hit rate 0.69% among 350,000 | AID 504558; in the data active = inhibition above about 41%; inconclusive = no clear call, values can overlap the other calls
Peg3 prom inh-2: Peg3 promoter inhibition confirmation; HeLa PEG-Prom luciferase reporter, luminescence, overnight; AID 602417; hit rate 84% among 1,300; shares compounds with Peg3 prom inh-1; inhibition, % at 20 µM;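 active = at 20 µM dose, 40% or more inhibition averaged across four replicates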
Mdm2-MdmX confirm: confirmation of inhibitors of human Mdm2/MdmX interaction, set 2; inhibition, % at 8 µM; shares compounds with HIF-2a block; hit rate 99% among 740; SaOS-2 split-luciferase Mdm2/MdmX complementation, luminescence;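 active = mean inhibition of the luminescence signal across two replicates at or above 26 percent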
Target sequence (O15151 whole entry, looked up): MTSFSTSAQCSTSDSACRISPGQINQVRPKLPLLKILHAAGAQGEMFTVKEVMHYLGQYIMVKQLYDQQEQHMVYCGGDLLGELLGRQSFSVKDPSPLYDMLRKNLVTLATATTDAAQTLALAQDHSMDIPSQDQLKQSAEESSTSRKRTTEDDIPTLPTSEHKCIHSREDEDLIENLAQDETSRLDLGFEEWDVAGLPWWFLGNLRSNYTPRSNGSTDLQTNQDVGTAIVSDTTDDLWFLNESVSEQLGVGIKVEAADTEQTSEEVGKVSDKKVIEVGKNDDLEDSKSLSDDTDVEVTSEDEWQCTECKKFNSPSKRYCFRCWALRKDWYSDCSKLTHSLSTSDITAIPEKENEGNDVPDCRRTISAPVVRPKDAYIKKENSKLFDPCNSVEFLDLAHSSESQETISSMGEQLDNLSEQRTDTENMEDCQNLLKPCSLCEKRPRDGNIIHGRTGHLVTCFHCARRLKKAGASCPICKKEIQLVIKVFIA
Target sequence (Q00987 whole entry, looked up): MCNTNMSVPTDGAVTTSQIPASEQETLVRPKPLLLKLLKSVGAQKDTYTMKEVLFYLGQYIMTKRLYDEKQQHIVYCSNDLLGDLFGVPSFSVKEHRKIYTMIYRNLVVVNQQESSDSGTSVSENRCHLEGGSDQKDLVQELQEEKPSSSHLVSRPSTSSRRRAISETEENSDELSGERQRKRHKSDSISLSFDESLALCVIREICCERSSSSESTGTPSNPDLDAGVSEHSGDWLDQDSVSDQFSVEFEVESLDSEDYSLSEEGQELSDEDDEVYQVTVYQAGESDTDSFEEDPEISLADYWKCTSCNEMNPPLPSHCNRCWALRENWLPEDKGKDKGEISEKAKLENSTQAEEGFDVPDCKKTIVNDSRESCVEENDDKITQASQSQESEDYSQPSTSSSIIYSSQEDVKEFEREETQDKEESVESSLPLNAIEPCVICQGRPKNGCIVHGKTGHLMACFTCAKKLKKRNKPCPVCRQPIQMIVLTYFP
HIF-2a conf: HIF-2a inhibition, single concentration confirmation; shares compounds with HIF-2a block; 786-0 RCC cells, HIF-2a luciferase reporter luminescence, overnight; inhibition, % at 18.8 µM; hit rate 56% among 1,800; AID 651580;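 active = mean inhibition across four replicates of at least 40 percent at the single tested concentration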
HIF-1a cs: inhibits HIF-1a reporter, a counter-screen for HIF-2a inhibitors. shares compounds with HIF-2a block. MiaPaCa-2 HIF-1a luciferase reporter, desferoxamine, overnight. inhibition, % at 18.8 µM. hit rate 72% among 1,800. AID 651589;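 active = mean inhibition of the reporter signal across four replicates at the single tested dose of 50% or more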
Large screens that a line does not name were inactive (follow-up assays come after a bar, where shown). An excerpt weighted towards active compounds, which were near 2.8% of everything screened.

COc1cc(NC(=O)CN2C(=O)CN(C)C2=O)c(C)cc1[N+](=O)[O-]	none
O=C(Nc1ccccc1)NN(C(=O)CCl)c1ccccc1	Peg3 prom inh-1 100, PAX8 reporter 99, HIF-2a block 58, TRPM1 prom inh 87, EBV LMP1 NFkB 47 | Peg3 prom inh-2 92 | Mdm2-MdmX confirm 103 | HIF-2a conf 67 | HIF-1a cs 90
C/C(=N\NC(=O)c1n[nH]c2c1CCC2)c1cccs1	Peg3 prom inh-1 94, PAX8 reporter 102, HIF-2a block 72, TRPM1 prom inh 65, EBV LMP1 NFkB 74 | Peg3 prom inh-2 72 | HIF-2a conf 83 | HIF-1a cs inactive
C[C@H](CO)N1C[C@H](C)[C@@H](CN(C)S(=O)(=O)c2cn(C)cn2)OCCCC[C@H](C)Oc2ccc(NC(=O)Nc3cccc4ccccc34)cc2C1=O	none (no result: Peg3 prom inh-1, Shn3 inh set2, HIF-2a block, TRPM1 prom inh, EBV LMP1 NFkB)
C[C@H](CO)N1C[C@H](C)[C@H](CN(C)Cc2ccc(C(=O)O)cc2)OCCCC[C@H](C)Oc2ccc(NC(=O)c3ccccc3)cc2C1=O	none (no result: Peg3 prom inh-1, Shn3 inh set2, HIF-2a block, TRPM1 prom inh, EBV LMP1 NFkB)
N#CC(C#N)=C1C=CC=CN1/C(=C\c1ccco1)C(=O)c1ccc(Cl)cc1	Peg3 prom inh-1 104, Shn3 inh set2 97, HIF-2a block 94, TRPM1 prom inh 90 (no result: PAX8 reporter) | Peg3 prom inh-2 100 | HIF-2a conf 98 | HIF-1a cs 97
Cc1ccc(S(=O)(=O)Nc2ccc3c(c2)C(=O)N([C@@H](C)CO)C[C@@H](C)[C@H](CN(C)Cc2ccc4c(c2)OCO4)OCCCC[C@H](C)O3)cc1	none (no result: Peg3 prom inh-1, Shn3 inh set2, HIF-2a block, TRPM1 prom inh, EBV LMP1 NFkB)
CS(=O)(=O)N1CCCCN2[C@H](C1)[C@@H](c1ccc(Br)cc1)[C@@H]2CO	none (no result: Peg3 prom inh-1, Shn3 inh set2, HIF-2a block, TRPM1 prom inh, EBV LMP1 NFkB)
O=Nc1c(O)ccc2cc(S(=O)(=O)O)ccc12	Peg3 prom inh-1 62, HIF-2a block 76 (no result: PAX8 reporter) | Peg3 prom inh-2 68 | HIF-2a conf 82 | HIF-1a cs inactive
CO[C@H]1CN(C)C(=O)c2cc(NC(C)=O)ccc2OC[C@@H](C)NC[C@@H]1C	none (no result: Peg3 prom inh-1, Shn3 inh set2, HIF-2a block, TRPM1 prom inh, EBV LMP1 NFkB)
CCCn1c(=N)n(CC(=O)c2cccs2)c2ccccc21	none (no result: PAX8 reporter)
O=C(O)c1ccc(Nc2nc3c(s2)CCCC3)cc1	Peg3 prom inh-1 67, PAX8 reporter 67, HIF-2a block 46, TRPM1 prom inh 64 | Peg3 prom inh-2 54 | HIF-2a conf 64 | HIF-1a cs 52
O=C(N/N=C/c1cccs1)c1n[nH]c2c1CCCC2	Peg3 prom inh-1 78, PAX8 reporter 65, HIF-2a block 47, EBV LMP1 NFkB 68 | Peg3 prom inh-2 56 | HIF-2a conf 65 | HIF-1a cs 57
C[C@@H]1CCCCO[C@H](CN(C)Cc2ccc(C(=O)O)cc2)[C@H](C)CN([C@H](C)CO)C(=O)c2cc(NC(=O)Nc3ccc4c(c3)OCO4)ccc2O1	none (no result: Peg3 prom inh-1, Shn3 inh set2, HIF-2a block, TRPM1 prom inh, EBV LMP1 NFkB)
CN1CCN(c2ccc(-c3ccc4ccccc4n3)cc2)CC1	Peg3 prom inh-1 105, Shn3 inh set2 inconclusive, PAX8 reporter 94, HIF-2a block 87, TRPM1 prom inh 76, EBV LMP1 NFkB 83 | Peg3 prom inh-2 95 | HIF-2a conf 97 | HIF-1a cs 87
CCc1ccc(C(=O)Nc2nc3ccccc3[nH]2)cc1	Peg3 prom inh-1 77, PAX8 reporter 76, HIF-2a block 63, TRPM1 prom inh inconclusive, EBV LMP1 NFkB 69 | Peg3 prom inh-2 67 | HIF-2a conf 84 | HIF-1a cs 84
O=C(CCCn1c(=S)[nH]c2cc3c(cc2c1=O)OCO3)N1CCN(c2ccccc2)CC1	none (no result: PAX8 reporter)
COC(=O)C[C@H]1CC[C@H]2[C@@H](COc3ccc(NC(=O)Nc4cc(C)cc(C)c4)cc3C(=O)N2C)O1	none (no result: Peg3 prom inh-1, Shn3 inh set2, HIF-2a block, TRPM1 prom inh, EBV LMP1 NFkB)
O=C(NC1=C(NC2CCS(=O)(=O)C2)C(=O)c2ccccc2C1=O)c1ccccc1 (stereo not given)	Peg3 prom inh-1 68, PAX8 reporter 96 | Peg3 prom inh-2 49 | Mdm2-MdmX confirm 93
CCOc1ccc(N2C(=O)CC(Sc3nc4ccc(OCC)cc4s3)C2=O)cc1 (stereo not given)	none (no result: PAX8 reporter)
Cc1ccc(/C=N/NC(=O)c2n[nH]c3c2CCCC3)cc1	PAX8 reporter inconclusive (no result: TRPM1 prom inh, EBV LMP1 NFkB)

Source: PubChem BioAssay
